# Reference: PubChem BioAssay (NCI)
# Compounds without any hit were thinned out: in the full panel of roughly 83,000, 20% have a hit.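 Method: cells in 96-well plates; compound added at one concentration; 48 h incubation; percent growth measured; values under 10 scored active.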 Values without a mark were called inactive. Active and inactive are the calls of the source.
# Tested on: HL-60(TB) leukemia
# Assay: NCI-60 one-dose screen, 48 h (100 = growth as untreated, 0 = no growth, -100 = all killed)
# Conditions: 10 µM unless noted
row,Compound,growth
1,COc1cc(N=Nc2cc(Cc3ccc(N(C)C)cc3)c(N)cc2N(C)C)c2ncccc2c1,-55.5% (active)
2,Cc1cc(Cc2cc(C)c(O)c(C)c2)cc(C)c1O,15.6%
3,CCCn1cnc2c(c1=N)C(c1ccc(F)cc1)c1sc3c(F)cccc3c1O2 (stereo not given),3.36% (active)
4,CCOC(=O)Nc1ccc2nc(Sc3ccc(Cl)cc3)sc2c1,10.1%
5,CCC#CC[C@H]1C/C=C2/C(=O)C=C[C@@H]2C/C=C\CCCC(=O)O1,-19.1% (active)
6,O=C(C[C@]1(O)C(=O)Nc2ccc(Br)cc21)c1ccco1,107%
7,COc1ccc2c(c1)C(=O)c1c-2c(=O)n(CCCCCCC(=O)NO)c2ccccc12,12.7%
8,CN(C)c1ccc(N=C2C=CC(=O)C=C2)cc1,111%
9,COc1ccc(O)c(N=Nc2nccs2)c1,-22.5% (active)
10,COc1ccc(-c2ccc3cc(C(=O)Nc4ccc(O)c(C(=O)/C=C/c5cc(OC)c(OC)c(OC)c5)c4)ccc3c2)cc1,95.5%
11,c1ccc(OCCC[P+](c2ccccc2)(c2ccccc2)c2ccccc2)cc1,-57.3% (active)
12,CC1=C([Se]CC(OC(=O)[C@@H](CSSC(C)(C)C)NC(=O)C(C)(C)C)C(=O)NCCCCCC(=O)OCc2ccccc2)C(=O)c2ccccc2C1=O (stereo not given in full),-24.4% (active)
13,COc1cnc2c(c1)C(=O)c1c-2n(CCCNCCN2CCOCC2)c(=O)c2cc([N+](=O)[O-])ccc12,-15.7% (active)
14,Cc1cc(C2(c3cc(C)c(O)cc3C)OS(=O)(=O)c3ccccc32)c(C)cc1O,87.8%
15,C=C1C(=O)O[C@H]2[C@H]1CC/C(COC(=O)CCCCCC(=O)OC/C1=C/CC[C@@]3(C)O[C@H]3[C@H]3OC(=O)C(=C)[C@@H]3CC1)=C\CC[C@@]1(C)O[C@@H]21,-30% (active)
16,COc1ccc(-c2nnc(COc3ccc(NC(=O)Nc4cccc(C(F)(F)F)c4)cc3F)o2)cc1,4.03% (active)
17,NS(=O)(=O)c1ccc(CCN2C(=O)c3cc(Cl)c(Cl)cc3C2=O)cc1,86.5%
18,CCOc1ccc2nc(SCc3nc4n(n3)S(=O)(=O)c3ccccc3N4C)sc2c1,12.9%
19,CN(C)CCCOc1ccc(NC2=C(Cl)C(=O)C(Nc3ccc(OCCCN(C)C)cc3)=C(Cl)C2=O)cc1,-39.9% (active)
20,O=C(CCl)N1c2ccccc2Sc2c1ccc1ccccc21,62.7%

row,Compound,growth
1,CC(C)[C@@H]1NC(=O)[C@]2(C)CSC(=N2)c2ccnc(c2)CNC(=O)C[C@@H](/C=C/CCS)OC1=O,9.07% (active)
2,CC1(c2ccccc2Cl)NC(=O)NC1=O (stereo not given),87.8%
3,CCOC(=O)C1=C(C)N=c2s/c(=C\c3cc(Cl)ccc3O)c(=O)n2C1c1ccc(OC)cc1 (stereo not given),98%
4,CCN(CC)Cc1cc(Nc2nc(NC3CCC(N(C)C)CC3)c3ccccc3n2)ccc1OC (stereo not given),69%
5,O=C(Nc1ccc(Oc2ccc(F)cc2)c(Cl)c1)c1cccnc1,83.2%
6,CCCCCCCC/C=C/CCCCCCCC1=NC(C)(C)CN1CCO,-61.5% (active)
7,C=C(C)C1CCC2(C(=O)O)CCC3(C)C(CCC4C5(C)CCC(O)C(C)(C)C5CCC43C)C12 (stereo not given),-40% (active)
8,COc1ccc2c(c1)/C(=C/c1sc(=S)n(Cc3ccco3)c1O)C=N2,3.03% (active)
9,Cc1ccc(S(=O)(=O)c2nc(-c3ccccc3)oc2Sc2nc3ccccc3s2)cc1,71.9%
10,COc1ncc(-c2ccc3nccc(-c4ccnnc4)c3c2)cc1NS(=O)(=O)c1ccc(F)cc1F,-13.8% (active)
11,O=C(O)CC1Cc2ccccc2C1C(=O)O (stereo not given),65%
12,CC1=C(C(=O)Nc2ccc(F)cc2)C(c2ccccc2)C2=C(CC(C)(C)CC2=O)N1 (stereo not given),76%
13,COc1cc(CCC[P+](c2ccccc2)(c2ccccc2)c2ccccc2)cc2c1OCO2,10.3%
14,COc1ccc(/C=C/c2nc(Nc3ccc(S(=O)(=O)Nc4nc(C)cc(C)n4)cc3)c3ccccc3n2)cc1,73.6%
15,CCOC(=O)/C=C\C(=O)NC(N)=O,74.9%
16,COc1ccc(NC(=O)c2ccc(C(=O)Nc3ccc(OC)cc3OC)cc2)c(OC)c1,88.5%
17,CC1(C)CC[C@]2(CO)CC[C@]3(C)C(=CC[C@@H]4[C@@]5(C)CC[C@H](NCO)C(C)(C)[C@@H]5CC[C@]43C)[C@@H]2C1,-60.5% (active)
18,COc1ccc(/C=C/c2ccc3ccccc3n2)c(OC)c1,40.7%
19,COc1ccc2c(O)c(/C=C3\N=Nc4ncccc43)oc2c1C[C@@H]1CCNC[C@H]1F,-23.3% (active)
20,COc1ccc2c(c1)CCCN2c1c2ccccc2nc2ccccc12,5.6% (active)
